A selection: hits, their analogues and other compounds. The true share with any hit is near 2.8%.
pPAFAH inh = inhibitors of human plasma PAF acetylhydrolase (pPAFAH); Q13093; recombinant pPAFAH, FP-rhodamine probe fluorescence polarization; inhibition, % at 3.39 µM; hit rate 1.5% among 330,000;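 active = inhibition above the mean inhibition across the screen plus 3 SD, cut at about 25% in these data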;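 note: inhibitors block binding of the rhodamine activity-based probe so polarization drops; 0% = enzyme with DMSO and 100% = wells lacking pPAFAH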
PAFAH2 FP inh = PAFAH2 (human) inhibition. inhibition, % at 3.39 µM. recombinant PAFAH2, FP-rhodamine activity probe, fluorescence polarization. Q99487. hit rate 0.99% among 340,000;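 active = inhibition above the mean over all tested compounds plus 3 SD, cut at about 30% in these data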;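 note: inhibitors block probe labeling of enzyme so polarization drops; 0% = enzyme with DMSO and 100% = wells lacking PAFAH2 protein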
PAFAH1B2 inh = inhibitors of human PAFAH1B2 | AID 492953 | P68402 | hit rate 1.2% among 340,000 | inhibition, % at 3.39 µM | recombinant PAFAH1B2, FP-rhodamine activity probe, fluorescence polarization;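 active = inhibition above the mean of all tested compounds plus 3 SD, cut at about 24% in these data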;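 note: 0% = enzyme with DMSO and 100% = wells lacking PAFAH1B2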
Target sequence (P68402 whole entry, looked up): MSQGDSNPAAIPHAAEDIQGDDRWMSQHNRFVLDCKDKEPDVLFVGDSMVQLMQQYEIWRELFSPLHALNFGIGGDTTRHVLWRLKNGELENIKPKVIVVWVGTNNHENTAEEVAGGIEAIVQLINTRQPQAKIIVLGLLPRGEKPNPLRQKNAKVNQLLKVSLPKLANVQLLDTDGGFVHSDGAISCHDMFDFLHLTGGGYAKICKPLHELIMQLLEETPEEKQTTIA
PAFAH1B3 FP inh = PAFAH1B3 (human) inhibition | Q15102 | inhibition, % at 3.39 µM | recombinant PAFAH1B3, FP-rhodamine probe, fluorescence polarization | hit rate 0.28% among 340,000 | AID 492972;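 active = inhibition above the screen-wide average of all tested compounds plus 3 SD, cut at about 25% in these data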;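 note: 0% = enzyme with DMSO only and 100% = wells lacking PAFAH1B3 protein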
Fam108B counter = Fam108B inhibition, counter-screen for RBBP9 inhibitors. recombinant Fam108B, FP-Rh probe fluorescence polarization. inhibition, % at 9.51 µM. hit rate 0.33% among 300,000. AID 1947;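 active = inhibition above the screen mean inhibition plus 3 SD, computed separately per campaign, cut at about 18% in these data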;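 note: inhibitors lower polarization as less probe binds the enzyme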
PME-1 primary = blocks human protein phosphatase methylesterase 1 | Q9Y570 | recombinant PME-1, FP-Rh probe fluorescence polarization | inhibition, % at 5.9 µM | hit rate 0.53% among 320,000;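 active = inhibition above the campaign mean of all compounds plus 3 SD, cut at about 26% in these data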;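 note: competitive labeling of PME-1 active site by serine hydrolase directed probe; 0% = PME-1 with DMSO and 100% = wells lacking PME-1 enzyme; inhibitors block probe labeling so polarization falls and inhibition rises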
Target sequence (Q9Y570 whole entry, looked up): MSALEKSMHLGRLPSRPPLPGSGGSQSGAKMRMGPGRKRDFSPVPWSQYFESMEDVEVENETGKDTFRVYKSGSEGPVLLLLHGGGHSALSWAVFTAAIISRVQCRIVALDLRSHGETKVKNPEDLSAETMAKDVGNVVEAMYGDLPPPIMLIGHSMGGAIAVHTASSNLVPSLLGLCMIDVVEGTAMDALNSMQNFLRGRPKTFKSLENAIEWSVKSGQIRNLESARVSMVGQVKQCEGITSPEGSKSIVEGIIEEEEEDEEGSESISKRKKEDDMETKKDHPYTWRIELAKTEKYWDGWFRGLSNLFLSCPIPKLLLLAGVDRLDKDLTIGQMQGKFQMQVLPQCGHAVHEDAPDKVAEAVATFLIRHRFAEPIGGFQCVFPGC
Numbers without * were called inactive; nt = no result shown.

SMILES | pPAFAH inh | PAFAH2 FP inh | PAFAH1B2 inh | PAFAH1B3 FP inh | Fam108B counter | PME-1 primary
CC(C)NC(=O)COC(=O)c1ccc(Oc2ccccc2)cc1 | 26* | 67* | 4 | 7 | -2 | 1
Cc1ccc(C(=O)Nc2cccc(S(=O)(=O)N3CCCC3)c2)o1 | -1 | -1 | -8 | -6 | nt | -6
S=C1NCCOCCOCCOCCN1 | 1 | -5 | 1 | -1 | -1 | 13
COc1cccc(-c2cc3nc(-c4ccccc4)cc(=O)n3[nH]2)c1 | 15 | 12 | 9 | 17 | 7 | -36
NNC(=O)c1cc(NS(=O)(=O)c2cccs2)cc(NS(=O)(=O)c2cccs2)c1 | 29* | 17 | 15 | 21 | nt | nt
Cc1ccc(S(=O)(=O)N2CCC(=O)N(C(COCc3ccc(Cl)cc3)Cc3ccccc3)CC2)cc1 (stereo not drawn) | 9 | 7 | 25* | 9 | -1 | 2
COc1ccc(NC(=O)COC(=O)Cc2ccc(Br)cc2)cc1 | 29* | -1 | 4 | 17 | -1 | -3
COc1cc(S(=O)(=O)Nc2cccc(C)c2)ccc1NC(=O)c1ccncc1 | 33* | 10 | 1 | -4 | 3 | 8
O=C(O)CN1C(=O)/C(=C\c2cccc(OCc3ccc(F)cc3)c2)SC1=S | nt | 5 | 28* | 15 | nt | nt
COc1ccc(CN(C)C(=O)CCc2ccc(S(=O)(=O)N3CCCCCC3)cc2)c(OC)c1 | 12 | 1 | 1 | -2 | nt | -2
COc1ccc(/C=C/C(=O)CC(O)(c2ccccc2)C(F)(F)F)cc1 (stereo not drawn) | -4 | 10 | 26* | 10 | -3 | 0
O=Cc1cc(N=Nc2ccccc2Cl)ccc1O | 28* | 10 | 9 | 13 | 9 | 3
Oc1ccc(/C=C/c2ccc3cccc(O)c3n2)cc1Br | 18 | 6 | 8 | 24 | 8 | 31*
CCN(CC)c1ccc(-c2nn3c(-c4ccccc4OC)nnc3s2)cc1 | 25* | 0 | 5 | -3 | 5 | 28*
O=C(/C=C/c1ccoc1)c1ccccc1O | 0 | 1 | 1 | -1 | -2 | 1
COc1cc(NC(=O)c2cccs2)c(C(=O)OCC(=O)NCc2ccco2)cc1OC | 4 | 11 | 2 | -2 | -1 | -4
COc1cc(OC)cc(C(=O)OCC(=O)NCCCc2ccccc2)c1 | 5 | 15 | -1 | 3 | -2 | 1
Cn1cccc1-c1cc(C(=O)N/N=C/c2cc(Br)ccc2O)[nH]n1 | 30* | 0 | 8 | 8 | 0 | 4
O=C1C(=O)C(c2ccccc2)C(=O)C1c1ccccc1 (stereo not drawn) | nt | 7 | 32* | 10 | nt | nt
FC(F)Oc1ccc(N=C2SCC3CCCCN23)cc1 (stereo not drawn) | 33* | 7 | 1 | 13 | 2 | 1
Cc1ccc(C2(C)NC(=O)N(CC(=O)Nc3ccc4[nH]c(=O)[nH]c4c3)C2=O)cc1 (stereo not drawn) | 7 | -5 | 13 | 3 | 4 | 3
Brc1ccc(CSc2nnc(-c3ccco3)o2)cc1 | 4 | -5 | 27* | 1 | 2 | 0
O=[N+]([O-])c1cc(NCCO)c(N2CCCCCC2)c2nonc12 | 7 | 11 | 3 | 6 | -1 | -2
CNC(=O)c1cc(S(=O)(=O)Nc2ccc(C)cc2C)ccc1C | 30* | 0 | -3 | 3 | 0 | -1
Cc1cc(C)c(C#N)c(SCc2nc3ccccc3[nH]2)n1 | 19 | 11 | 6 | 7 | 1 | 29*
SMILES | pPAFAH inh | PAFAH2 FP inh | PAFAH1B2 inh | PAFAH1B3 FP inh | Fam108B counter | PME-1 primary
COc1cc(C(=O)OCC(=O)Nc2cc(C)on2)ccc1OCc1ccccc1Cl | -1 | 14 | -1 | 6 | -3 | -5
Cc1ccc(-c2nc3s/c(=C\c4ccco4)c(=O)n3n2)cc1 | 1 | 4 | 2 | 12 | 7 | -13
COc1ccc(C(=O)OCC(=O)Nc2ccc(N3CCOCC3)cc2)cc1 | 8 | 17 | -1 | 0 | nt | -5
CC(C)C(CCNCc1ccccn1)c1ccc(Cl)cc1 (stereo not drawn) | 4 | 45* | 45* | 35* | -3 | -7
COc1cc2nc(Nc3ccc(C)c(C)c3)nc(N)c2cc1OC | 7 | 5 | 7 | 16 | 5 | 18
CC1(N=Cc2cc(Cl)ccc2O)COP(=O)(Nc2ccccc2)OC1 (stereo not drawn) | nt | -9 | 7 | 15 | nt | nt
CCc1ccc(C2CC(c3ccc(Cl)cc3)n3nc(N)nc3N2)cc1 (stereo not drawn) | -3 | 5 | 36* | 5 | -2 | -2
COc1ccc([N+](=O)[O-])cc1N(CC(=O)NCCSc1ccc(C)cc1)S(C)(=O)=O | -7 | 8 | 31* | 4 | -8 | 3
CN(C)C(=O)c1ccc(-c2nnc(NCc3ccccc3)c3ccccc23)cc1 | 4 | -3 | -3 | 4 | -1 | 37*
C=CCn1c(SCC#N)nc2ccccc2c1=O | -1 | -10 | 2 | 8 | -4 | 2
Cc1cc(C)n(-c2ccc(C(=O)OCc3nnc(-c4ccccc4)o3)cc2)n1 | 6 | 9 | 0 | 4 | 1 | 1
O=C(NCCSc1ccc(Br)cc1)c1ccc2nc[nH]c2c1 | 30* | 2 | 47* | 17 | 1 | -2
NC(=O)COC(=O)CC12CC3CC(CC(Br)(C3)C1)C2 | 6 | 2 | 27* | 9 | 0 | 4
COc1cc(/C=C/C(=O)OCC(=O)NCC2CCCCC2)ccc1O | 28* | 88* | 4 | 0 | nt | 9
COc1cccc(C(=O)OCC(=O)c2ccc(Br)s2)c1 | 14 | 46* | -7 | -5 | 3 | 2
O=C(O)c1ccccc1/C=N/Nc1ccc(S(=O)(=O)N2CCOCC2)cc1[N+](=O)[O-] | 3 | -1 | 9 | 6 | -5 | 7
O=C(NC1CCCCCC1)c1cc2n(n1)C(C(F)(F)F)CC(c1ccco1)N2 (stereo not drawn) | 34* | 6 | 5 | 3 | -3 | -2
CC(=O)Nc1ccc(S(=O)(=O)Nc2ccc(Cc3ccncc3)cc2)cc1 | 29* | 0 | 5 | 5 | 4 | 0
O=C(O)c1cc(-c2ccccc2Cl)n(-c2ccccc2)n1 | 4 | -7 | 29* | 6 | 0 | -1
CCCn1c(N)c(C(=O)CN(C)CC(=O)Nc2ccccc2CC)c(=O)[nH]c1=O | 2 | -7 | -1 | 3 | nt | 33*
O=C1CC(c2ccc(S(=O)(=O)NCc3ccccc3)cc2)CN1 (stereo not drawn) | -4 | -4 | 3 | -3 | -3 | 2
Cn1c2ccccc2c2cc(/C=N/NC(=O)c3ccc(O)cc3O)ccc21 | 31* | -22 | 23 | 33* | 15 | 47*
COc1ccc(Nc2ncnc3sc(-c4ccccc4)cc23)cc1 | 21 | -7 | 9 | 25 | 12 | 34*
